Laboratory results from PubChem BioAssay (NCATS).

What follows are compounds tested against Glucocorticoid receptor (Homo sapiens) (UniProt P04150) (assay: GR-GFP Redistribution (AID 450)). Conditions: U2OS GR-GFP nuclear translocation, laser cytometry, 2 h; series mostly up to 20.6 µM;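 active = compounds whose dose series gives a full or clear partial fitted curve of increased nuclear translocation; inconclusive = weak partial curve or effect only at the top dose; inactive = no dose-dependent translocation response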.
Glucocorticoid receptor (Homo sapiens), sequence (P04150 whole entry, looked up): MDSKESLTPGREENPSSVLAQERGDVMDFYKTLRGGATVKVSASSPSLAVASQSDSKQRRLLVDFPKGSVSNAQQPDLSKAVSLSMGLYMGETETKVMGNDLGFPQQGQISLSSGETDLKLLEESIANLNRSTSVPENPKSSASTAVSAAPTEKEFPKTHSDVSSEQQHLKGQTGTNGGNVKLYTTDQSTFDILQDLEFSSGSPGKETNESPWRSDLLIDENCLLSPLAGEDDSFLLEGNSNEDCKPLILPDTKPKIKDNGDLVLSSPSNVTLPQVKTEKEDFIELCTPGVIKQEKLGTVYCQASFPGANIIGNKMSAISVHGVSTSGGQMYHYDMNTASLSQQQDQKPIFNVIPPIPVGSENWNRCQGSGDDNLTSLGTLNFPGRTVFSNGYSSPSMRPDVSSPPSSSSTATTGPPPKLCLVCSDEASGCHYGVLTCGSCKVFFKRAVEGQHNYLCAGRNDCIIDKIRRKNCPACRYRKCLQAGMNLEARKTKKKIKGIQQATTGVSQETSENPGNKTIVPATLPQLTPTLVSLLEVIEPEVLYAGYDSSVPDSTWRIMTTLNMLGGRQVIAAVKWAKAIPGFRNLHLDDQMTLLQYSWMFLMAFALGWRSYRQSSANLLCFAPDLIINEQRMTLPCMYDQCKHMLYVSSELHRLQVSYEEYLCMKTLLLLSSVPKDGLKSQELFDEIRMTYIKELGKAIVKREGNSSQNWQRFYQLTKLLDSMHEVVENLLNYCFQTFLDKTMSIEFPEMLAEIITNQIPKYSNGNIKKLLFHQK
From the text: NIH Molecular Libraries Screening Centers Network [MLSCN]
NIH Chemical Genomics Center [NCGC]
The glucocorticoid receptor (GR) Redistribution assay (BioImage) enables the visualization of GR cytoplasmic to nuclear translocation by the use of a GR-GFP fusion. GR is normally cytosolic, however ligands such as dexamethasone, cause nuclear translocation where the protein binds to response elements and interacts with various co-factors to modulate transcription. Because both functional agonists and antagonists can induce nuclear translocation, this assay can detect ligands regardless of their effects on gene expression. GR-GFP expressing U20S cells were used here. Dexamethasone was the positive control for translocation and data normalization. Detection of nuclear translocation was performed in 1536-well plates using the Acumen laser scanning plate cytometer (TTP LabTech). Validation of this assay and a detailed protocol have been described.
NCGC Assay Protocol Summary:
GR-GFP U2OS cells were maintained in DMEM with Glutamax and high glucose, 1% v/v penicillin-streptomycin, and 0.5 mg/mL Geneticin. For cell culture, 10% […] fetal bovine serum (FBS) was used (Invitrogen #26140-079). For cell plating 10% dextran, charcoal-stripped FBS (Hyclone SH30068.03) was used. U2OS cells were trypsin treated, suspended in medium, and passed through a 40 um basket filter. The cells were seeded at 600 cells/5 uL/well into clear-bottom black sided 1536-well plates and incubated for approximately 20 hrs, 37degC, 5%, CO2 in a tissue culture incubator. Twenty-three nL of compound was delivered by pin tool and the plates were incubated as above for 2 hrs. The compounds were tested as a 7-point titration ranging from 46 uM to 0.6 nM. The cells were fixed using the Kalypsys Washer/Dispenser station. The fixing protocol involved aspiration of the cell media, addition of 6 uL/well of PBS, aspiration of PBS, addition of 5uL/well of 100% methanol, aspiration of methanol, and addition of 3 uL/well PBS with 1.5 uM propidium iodide (PI). The plates were read by the Acumen Explorer using a 1 x 8 um scan of the whole well area. PI fluorescence triggered the collection of PI and GFP signals. A nuclei population was defined by a 10 to 100 um width and depth filter that eliminated small and large fluorescent particles. Two subpopulations of nuclei were then defined by peak intensity of GFP fluorescence to obtain translocated and untranslocated objects. The number of translocated objects was used for data normalization.
Keywords: NIH Roadmap, MLSCN, MLI, MLSMR, sOGT, qHTS, NCGC
Potency is the fitted concentration of half-maximal effect.

Potency, inactive:
O=C(OCCN1CCOCC1)c1ccc2c(c1)OCCO2 > 20.6 µM
Cc1c(C(=O)O)c(O)cc2c1C(=O)c1c(O)c([C@@H]3O[C@H](CO)[C@@H](O)[C@H](O)[C@@H]3O)c(O)c(O)c1C2=O > 46 µM
Fc1ccccc1/C=N/n1cnnc1 > 20.6 µM
COC(=O)c1ccc(Cn2nnc3c(sc4nc(N5CCOCC5)c5c(c43)CCCC5)c2=O)o1 > 20.6 µM
Cc1nc2c(c(=O)n1CC1CCCO1)c1nc3ccccc3nc1n2CCC(C)C (stereo not given) > 20.6 µM
CCOC(=O)CCCCC(=O)NC(CO)C(=O)NC (stereo not given) > 20.6 µM
NC(=O)CSc1nnc2n(-c3ccccc3)c(=O)c3c4c(sc3n12)CCCCC4 > 20.6 µM
CCN(CC)CCCn1c(C)cc2c(c1=O)C(c1ccc(OC)c(OC)c1OC)C(C#N)=C(N)O2 (stereo not given) > 20.6 µM
OCCOCCNc1ncnc2c1cnn2-c1ccccc1 > 20.6 µM
N#CC(C(=O)Nc1ccc(Cl)c(Cl)c1)=C1Nc2ccccc2N1 > 20.6 µM
CCOc1nc(SCCOc2ccc(C)cc2)nc(N(C)C)n1 > 20.6 µM
COc1ccccc1C(=O)N1CCCC1(C#N)c1ccccc1 (stereo not given) > 20.6 µM
CC(C)COC(=O)CCNc1n[nH]c(=O)[nH]c1=O > 20.6 µM
O=C1C=CC2=C3c4cc(O)c(O)cc4C[C@@]3(O)COC2=C1O > 46 µM
Fc1cc(F)c(F)c(SCCc2ccncc2)c1F > 20.6 µM
Cc1cc(C)n(CC2CC(=O)N(c3ccc(C)c(Cl)c3)C2=O)n1 (stereo not given) > 20.6 µM
Cc1ccc(S(=O)(=O)NCC(=O)OCN2C(=O)c3ccccc3C2=O)cc1 > 20.6 µM
COc1cccc(-c2nnc3sc(-c4ccccc4)nn23)c1 > 20.6 µM
COc1ccc2oc(-c3ccccc3)c(OC)c(=O)c2c1 > 46 µM
CCCC1C(c2ccc(OC)cc2)C(C#N)(C#N)C2(C#N)CC1(N)NC2=O (stereo not given) > 20.6 µM
COCCCNc1nc2c(c(=O)n(C)c(=O)n2C)n1Cc1cccc(OC)c1 > 20.6 µM
O=C(NCc1ccccn1)c1ccc(=O)oc1 > 20.6 µM
CCOc1cccc(-c2nnc3sc(-c4ccc(C)cc4)nn23)c1 > 20.6 µM
CC(CN1CCN(C)CC1)OC(=O)c1ccc(Cl)cc1Cl (stereo not given) > 20.6 µM
CC(C)Cc1[nH]c(=O)c(C#N)c2c1CCCC2 > 20.6 µM
CCCc1nc(NC2CCCCC2)c(C#N)c2c1COC(C)(C)C2 > 20.6 µM
CC1CN(C2CCN(C(=O)COc3ccccc3)CC2)CC(C)O1 (stereo not given) > 20.6 µM
c1csc(-c2nn3c(C4CCCCC4)nnc3s2)c1 > 20.6 µM
CN(Cc1c(O)ccc2c1oc(=O)c1ccccc12)C1CCCCC1 > 20.6 µM
Cc1cc(=O)n2[nH]cnc2n1 > 20.6 µM
CCCc1[nH]nc2c1C(c1cccc(OC)c1)C(C#N)=C(N)O2 (stereo not given) > 20.6 µM
C1CCCN(CCCCN2CCCCCC2)CC1 > 20.6 µM
CCN(CC)C(=O)CSc1nc2ccccc2c(=O)n1CC1CCCCC1 > 20.6 µM
COCCOC(=O)c1c(C)oc2ccc(OC(=O)COc3c(F)c(F)c(F)c(F)c3F)cc12 > 20.6 µM
Cc1nnc(C)n1/N=C/c1cc(Br)cc(Br)c1O > 20.6 µM
C=CCNc1nc(C2(C)CC3(CC(C)(C)OC3=O)C(=O)O2)cs1 (stereo not given) > 20.6 µM
CCOC(=O)CSc1nc(N2CCOCC2)c2c(c1C#N)CC(C)(C)N(C)C2 > 20.6 µM
Cc1cc(C)nc(N(C#N)CN2C(=O)c3ccccc3C2=O)n1 > 20.6 µM
CCCc1cc(=O)oc2c(C)c(O)c(CN3CCCCC3)cc12 > 20.6 µM
N#Cc1c(NCCCO)nc(-c2ccccc2)c2c1CCCC2 > 20.6 µM
